Screening data: PubChem, National Center for Advancing Translational Sciences (NCATS)
An excerpt weighted towards active compounds, which were near 19% of everything screened.
TDP1 cell noCPT – qHTS for Inhibitors of human tyrosyl-DNA phosphodiesterase 1 (TDP1): qHTS in cells in absence of CPT. actives 15% (n = 420,000). DT40 Tdp1-/- hTDP1 cells, no CPT, ATP luminescence, 48 h. Potency, µM (series often up to 46.2 µM), inactives show top-dose activity change, negative = growth inhibition, most hits filed as inhibitors. AID 686978, 2013; note: potency is the fitted concentration of half-maximal effect; % is set by controls: 0 for no effect and ±100 for the full control effect; nearly all actives have a fitted effect of over 55% in size
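Seeded 400 DT40-hTDP1 cells/well (vehicle DMSO, no 20 nM CPT); pinned compounds; ≥48 hr at 37 °C; CellTiter-Glo luminescence as viability measure.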
SW480 rerep – induces DNA re-replication in SW480 colon adenocarcinoma cells | Potency, µM (series often up to 46.1 µM), for the others: top-dose re-replication activation, usual class: activators | actives 1.8% (n = 340,000) | SW480 DNA re-replication, Hoechst DNA content imaging, 48 h; note: potency is the fitted concentration of half-maximal effect; % of control where 0% means no effect; nearly all actives have a fitted effect of over 55% in size
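Readout is total intensity of Hoechst-stained nuclei, excited at 405 nm and collected at 500-530 nm. Compound treatment lasted 48 hr at 37 C in 5% CO2 before staining.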
DT40 TDP1 CPT – DT40-hTDP1 cell growth loss with CPT | chicken DT40 Tdp1-/-;hTDP1 cells + 20 nM CPT, ATP luminescence, 48 h | Potency, µM (top dose mostly 46.2 µM), without a hit: at the highest dose activity change, negative = growth inhibition, most hits filed as inhibitors | actives 12% (n = 420,000) | AID 686979; note: potency is the fitted concentration of half-maximal effect; % is set by controls: 0 for no effect and ±100 for the full control effect; nearly all actives have a fitted effect of over 55% in size
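Cell growth measured by CellTiter-Glo luminescence after a minimum 48 h, 37 C compound exposure with 20 nM CPT in Tdp1-knockout DT40 cells stably expressing hTDP1, seeded 400/well; qHTS titration format.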
Chronic BCR inh – inhibitors of chronic active B-cell receptor signaling; Potency, µM (series often up to 46.1 µM), inactives show top-dose activity change, negative = inhibition, usual class: inhibitors; actives 0.05% (n = 340,000); ABC-DLBCL IkBa-CBG/CBR reporter, luminescence ratio, 4 h; active = well fitted inhibition curve with a large enough effect in the signal ratio, with a control signal flat, not every such curve was filed as active; inconclusive = small, poorly fitted or top-dose-only effect, or effect the other way, or a change in a side signal; the % refers to the signal ratio;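 note: potency is the fitted concentration of half-maximal effect; plate controls were basal doxycycline-induced cells for no effect and cells given 10 µM MG132 for full effect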
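Compounds up to 46 uM were incubated four hours with TMD8 cells whose green CBG68 luciferase is fused to IkappaBalpha; red CBR luminescence normalised the signal, and concentration-effect curves were fitted to fusion, red and ratio data.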
IL1B secr inh – inflammasome signaling inhibition, IL-1 beta readout | THP-1 LPS/ATP IL-1B secretion, AlphaLISA, 16 h; active compounds read low | activity change, % at 57.5 µM | actives 4.7% (n = 360,000) | AID 743279; in the data active = activity change below about -50%; inconclusive = mostly about -30% to -49%; note: % is set by controls: 0 for no effect and ±100 for the full control effect
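THP-1 cells pretreated 1 hr with compounds (up to 57.5 uM final), then stimulated with LPS (250 ng/mL final) plus ATP (1.25 mM final); secreted IL-1B measured by AlphaLISA after 16 hr, decreased signal indicating inhibition.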
MCF10A rereplic – inducers of DNA re-replication in MCF 10A breast cells; MCF 10A DNA re-replication, Hoechst nuclear intensity, 48 h; Potency, µM (doses to about 46.1 µM), for the others: at the highest dose activity, positive = re-replication, most hits filed as activators; actives 2.9% (n = 350,000); AID 624296; note: potency is the fitted concentration of half-maximal effect; % of control where 0% means no effect; nearly all actives have a fitted effect of over 50% in size
Starred values were filed as active, the others as inactive; ? = inconclusive; / = no result shown. Unless noted, calls come from the whole dose curve; as a rule, active = well fitted curve in the direction sought with a large enough effect; inconclusive = small, poorly fitted or top-dose-only effect, or another doubt; inactive = no such curve, though single readings can be large; an effect the other way counts as inactive or inconclusive.

SMILES	TDP1 cell noCPT	SW480 rerep	DT40 TDP1 CPT	Chronic BCR inh	IL1B secr inh	MCF10A rereplic
COCCCNCCCCOc1ccc(OCc2ccccc2)cc1	23µM*	19%	?	0%	-18	?
CCC1C(=O)CC(c2ccccc2)NC1c1ccccc1 (configuration not stated)	-35%	7%	-1%	9%	-10	-5%
CCn1cc(C(=O)O)c(=O)c2cc(F)c(N3CCNCC3)nc21	?	-40%	?	/	30	-23%
COc1cccc(NC(=O)C2CCN(S(=O)(=O)c3c(C)noc3/C=C/c3cccs3)CC2)c1	13µM*	/	?	/	/	/
O=C(CSc1nnc(-c2ccc(Cl)cc2Cl)n1C1CCCCC1)N1CCCC1	21µM*	-6%	23µM*	2%	-11	12%
Cc1cc(C)nc(SCCn2c(N3CCCCC3)nc3c2c(=O)n(C)c(=O)n3C)n1	-26%	-10%	-23%	-8%	53	-3%
COc1ccc(-c2csc3ncnc(N4CCN(S(=O)(=O)c5ccc(C)cc5)CC4)c23)cc1	15µM*	-408%	?	-2%	50	22%
O=c1[nH][nH]c(=O)c2nc(Nc3ccccc3)ncc12	-9%	-1%	-18%	/	-16	-7%
Cc1cc(Cl)ccc1NC(=O)C1CCN(c2nnc(-n3c(C)ccc3C)s2)CC1	21µM*	/	?	/	/	/
Cc1ccc(C(=O)NCc2ccccn2)cc1NC1=NC2CS(=O)(=O)CC2S1 (configuration not stated)	-5%	-16%	-2%	4%	5	5%
O=C(Nc1nc(-c2ccc(Cl)s2)cs1)c1cccs1	18µM*	0%	23µM*	?	-84*	11%
COc1ccc(S(=O)(=O)N(CCCN2CCCC2=O)Cc2cc3cc(C)c(C)cc3[nH]c2=O)cc1	?	3%	?	2%	-73*	-8%
O=c1[nH]cc(CCCc2ccccc2)c(=O)[nH]1	-7%	/	0%	/	6	/
COc1ccc(-n2nnnc2C(CCc2ccccc2)N2CCN(C/C=C/c3ccccc3)CC2)cc1 (configuration not stated)	16µM*	/	?	/	/	/
CNCCCC1c2ccccc2C=Cc2ccccc21	23µM*	?	?	?	0	?
COc1ccc(-c2noc(-c3ccccc3C(=O)NCc3ccco3)n2)cc1OC	15µM*	-4%	?	0%	?	?
CCc1ccc([C@@H]2C[C@H]3[C@@H](CN2S(=O)(=O)c2ccc(C)cc2)C(=O)C[C@@H](c2cccc(Cl)c2)N3S(=O)(=O)c2ccc(C)cc2)cc1	?	/	-19%	/	46	/
Cc1ccc(NC(=O)CN(C)S(=O)(=O)c2ccc3c(c2)n(C)c(=O)c(=O)n3C)cc1F	-23%	/	3%	/	/	/
CC(Oc1cccnc1[N+](=O)[O-])C(=O)Nc1cccc(Cl)c1 (configuration not stated)	?	-4%	-18%	1%	0	8%
CC(=O)NCCNc1nc2cc(-c3cnn(CCC(C)C)c3)sc2c(=O)n1C	?	/	?	/	89	/
Cc1cccc(CN2C(=O)[C@H]3Cc4c([nH]c5ccccc45)C(C)(C)N3C2=O)c1	/	?	/	/	/	16µM*
S=c1[nH]cnc2scc(-c3ccc(Cl)cc3)c12	?	25%	?	-14%	/	?
COc1cc(C(=O)NCCCNc2nc3cc(C)cc(C)c3cc2C#N)cc(OC)c1OC	?	14%	?	?	-9	?
O=C(c1ccco1)N1CCC2(CC1)CN(c1ccc(-c3ccccc3)cc1)C2	9.2µM*	/	7.3µM*	/	/	/
CN(C1CCCCC1)S(=O)(=O)c1ccc(S(=O)(=O)N(CC(=O)Nc2ccccc2)C2CC2)cc1	23µM*	3.7µM*	?	-9%	15	13%
SMILES	TDP1 cell noCPT	SW480 rerep	DT40 TDP1 CPT	Chronic BCR inh	IL1B secr inh	MCF10A rereplic
COc1ccc(C(=O)/C=C/c2ccccc2)cc1	23µM*	/	?	/	/	/
CN(C)CCN=Cc1c(O)n(-c2ccc(S(=O)(=O)N3CCOCC3)cc2)c(=O)c2ccccc12	-13%	18µM*	-3%	5%	-18	-28%
CC(C)N(Cc1ccccc1)S(=O)(=O)N(C)C	-19%	-6%	-2%	2%	14	0%
CCS(=O)(=O)N1CCC2(CC1)OCCN2S(=O)(=O)c1ccc(C)cc1	-25%	4%	-5%	8%	18	-2%
Cc1ccc(C(=O)NCCNC(=O)COc2ccc(C)c(C)c2)cn1	8%	-6%	7%	0%	36	6%
C=C1C(=O)OC2CC1C(OC(C)=O)CC(C)=CCCC(C)=CCC[C@@]2(C)O (some centres not stated)	3.3µM*	/	2.9µM*	/	/	/
Cc1cc(C)cc(NC(=O)CCCn2c(=O)c3cccn3c3ccccc32)c1	-13%	/	-11%	/	/	/
Cc1ccc2nc(/C=C/c3ccc(N(C)C)cc3)ccc2c1	13µM*	/	13µM*	/	/	/
O=C(NNC(=O)C1CCN(Cc2ccccc2)CC1)c1cccs1	8%	-3%	9%	6%	17	-2%
CCOC(=O)Cc1nnc(NC(=O)c2ccccc2OC)s1	-20%	-4%	-3%	?	-14	-2%
Cc1ccc(NC(=O)Cn2nnc(C(=O)NCc3ccc(Cl)cc3)c2N)cc1F	23%	1%	1%	-2%	11	-1%
COc1cc2c(cc1NC(=O)Nc1ccc(F)cc1)oc1ccccc12	?	7%	-15%	7%	51	2%
O=C(Nc1cccc(NC(=O)c2ccccc2Cl)c1)c1ccc([N+](=O)[O-])o1	5.8µM*	?	8.2µM*	?	-106*	3.7µM*
Cc1ccc(C)c(S(=O)(=O)/N=C2\C=C(NS(=O)(=O)c3ccccc3)C(=O)c3ccccc32)c1	16µM*	?	16µM*	?	42	?
CCCCN(CC)Cc1ccc(CNC(=O)Nc2ccc(F)cc2)o1	5.6µM*	0%	4.5µM*	13%	0	19%
COc1cc(C(=O)N(Cc2ccc(N(C)C)cc2)CC2CCCO2)cc(OC)c1OC (configuration not stated)	?	/	-28%	/	/	/
